p53 reactivator = mutant p53 re-activation in reporter cells; H1299 p53-A138V BP100-luciferase reporter, luminescence, 24 h; Potency, µM (top dose mostly 92.2 µM), for inactives: at the top dose activity change, positive = activation, hits mostly activators; 0.063% of 320,000 active; AID 504706; note: % of control where 0% means no effect; nearly all actives have a fitted effect of over 45% in size
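H1299 (p53-null), stable ts p53-A138V + BP100-Luc; 1000 cells/well, Opti-MEM/10% FBS; cpd 4 pt, 1:5; 24 h, 37 deg C, 5% CO2; detection reagent 10 min RT; luminescence.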
ELG1 genotox = inducers of genotoxicity in HEK293T ELG1-luciferase cells; Potency, µM (titrated, usually from 46 µM), for the others: top-dose activity change, positive = activation, usual class: activators; HEK293T ELG1-luciferase reporter, luminescence, 16 h; 1.3% of 330,000 active; AID 504466; note: % of control where 0% means no effect; nearly all actives have a fitted effect of over 60% in size
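Genotoxic stress is detected as increased luminescence from luciferase-tagged ELG1 in HEK293T cells, measured with ONE-Glo after a 16 hr treatment at 37 °C.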
NPC1 prom act = activators of NPC1 promoter. Potency, µM (series often up to 9.22 µM), inactives show at the top dose activation, actives largely listed as activators. 2.4% of 320,000 active. AID 485313. Huh7 NPC1 promoter luciferase reporter, 24 h; note: % of control where 0% means no effect; nearly all actives have a fitted effect of over 60% in size
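Luciferase expression driven by the NPC1 promoter was measured in stably transfected Huh7 cells after a 24 h compound incubation, using a luciferase reagent and a luminescence read.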
FLuc counter = firefly luciferase modulation, counter-screen for miR-21 project; purified FLuc, Km substrates, luminescence inhibition; Potency, µM (top dose mostly 57.5 µM), without a hit: at the highest dose activity change, negative = inhibition, hits mostly inhibitors; 6.9% of 360,000 active; AID 588342;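 note: plate controls were vehicle for no effect and reference inhibitor for full effect; nearly all actives have a fitted effect of over 55% in size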
Target sequence (P08659 whole entry, looked up): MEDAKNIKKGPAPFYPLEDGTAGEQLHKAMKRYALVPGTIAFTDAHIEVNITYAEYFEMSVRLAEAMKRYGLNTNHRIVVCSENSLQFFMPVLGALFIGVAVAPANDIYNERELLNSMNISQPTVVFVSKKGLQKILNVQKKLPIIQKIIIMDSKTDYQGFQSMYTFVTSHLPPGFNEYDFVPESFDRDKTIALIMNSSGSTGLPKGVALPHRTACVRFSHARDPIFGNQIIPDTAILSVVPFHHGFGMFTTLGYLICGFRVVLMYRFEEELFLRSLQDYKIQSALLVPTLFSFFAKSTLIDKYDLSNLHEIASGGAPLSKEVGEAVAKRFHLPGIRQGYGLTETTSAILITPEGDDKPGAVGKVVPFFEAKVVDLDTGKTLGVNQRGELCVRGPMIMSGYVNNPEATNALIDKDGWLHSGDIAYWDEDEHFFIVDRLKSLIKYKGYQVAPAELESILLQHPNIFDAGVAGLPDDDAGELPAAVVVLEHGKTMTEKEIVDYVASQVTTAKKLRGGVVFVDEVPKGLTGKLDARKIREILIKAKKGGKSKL
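Purified P. pyralis luciferase, 10 nM final, with Km-level 10 uM D-luciferin and 10 uM ATP in 50 mM Tris acetate pH 7.5, 10 mM Mg acetate, 0.01% Tween-20, 0.05% BSA; 6-point qHTS titration about 60 µM downward; luminescence read.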
Rab9 promoter act = activates the Rab9 promoter | Huh7 Rab9 promoter-luciferase reporter, luminescence, 24 h | Potency, µM (titrated, usually from 9.22 µM), inactives show at the highest dose activation, negative = inhibition, actives largely listed as activators | 2.8% of 320,000 active | AID 485297; note: % of control where 0% means no effect; nearly all actives have a fitted effect of over 60% in size
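Stable Rab9-luc Huh7, 1500 cells/well, 2 h settle; cmpd in DMSO, 24 h, 37 °C/5% CO2; luciferase reagent 10 min RT; luminescence.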
SMN2 splice up = enhancers of SMN2 splice variant expression. HEK293 SMN2-luciferase splicing reporter, luminescence, 30-36 h. Potency, µM (titrated, usually from 46.1 µM), inactives show at the top dose activity change, positive = activation, actives largely listed as activators. 2.8% of 210,000 active. AID 1458; note: % of control where 0% means no effect; nearly all actives have a fitted effect of over 55% in size
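HEK293 cells carry an SMN2 minigene-luciferase reporter in which exon 7 inclusion puts luciferase in frame. Cells were seeded at 2000 cells/well, attached for 10-12 hours, then exposed to compounds for 30-36 hours at 37C before ONE-Glo luminescence.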
* hit, by the source's call; ? = inconclusive; . = not tested or not shown; [ ] = dose if it differs, or a comment. In the library only some 7.3% were active in any assay of this set; here they are far more common. Calls come from the whole dose curve; as a rule, active = well fitted curve in the direction sought with a large enough effect; inconclusive = small, poorly fitted or top-dose-only effect, or another doubt; inactive = no such curve, though single readings can be large; an effect the other way counts as inactive or inconclusive. Potency is the fitted concentration of half-maximal effect.

SMILES	p53 reactivator	ELG1 genotox	NPC1 prom act	FLuc counter	Rab9 promoter act	SMN2 splice up
Cc1nc2ccccc2c(=O)n1/N=C/c1cn(-c2ccccc2)nc1-c1cccs1	13%	-1%	19%	2.7µM*	26%	-17%
O=C(Nc1ccc2c(c1)CCC2)Nc1ccc2c(c1)OCO2	20%	?	3.5µM*	?	2.2µM*	13µM*
Cc1cccc(C)c1NC(=O)Cn1c(=O)n(Cc2ccc3c(c2)OCO3)c(=O)c2oc3ccccc3c21	.	.	.	-1%	.	.
O=C(Nc1ccc2oc(-c3cccc(F)c3)nc2c1)c1ccccc1F	-1%	21µM*	?	-14%	?	-3%
Cc1cc(=O)oc2cc(NC(=O)c3cc4ccccc4o3)ccc12	28%	?	?	-17%	21%	7%
CC1CCCC(C)N1/N=C/c1cc(Br)cc(Br)c1O (configuration not stated)	-13%	2%	3%	-16%	1%	.
N#C/C(=C\c1ccccc1)C(=O)Nc1cccnc1	-2%	-2%	0%	?	10%	.
CC(=O)c1ccc(NS(=O)(=O)c2cccc(C)c2)cc1	25%	?	20%	?	27%	36%
O=c1[nH]c(CSc2ccccn2)nc2ccccc12	19%	?	2.5µM*	13µM*	2.8µM*	11µM*
Cc1ccc(NC(=O)c2ccccn2)c(Br)c1	?	4.1µM*	?	7.6µM*	2.8µM*	.
N#Cc1cc2c(nc1SCc1ccccc1)CCC2	6%	10%	0%	-1%	-1%	-4%
Cc1ccc(C(=O)NN2CCOCC2)cc1[N+](=O)[O-]	27%	-3%	-2%	4%	19%	.
O=C(NC1CCCCC1)C1Cc2ccccc2CN1S(=O)(=O)c1ccc(F)cc1 (configuration not stated)	-8%	-4%	-5%	0%	-3%	-17%
Cc1ccc(OCc2cc(C(=O)N3CCC(c4ccccc4Cl)C3)no2)cc1C (configuration not stated)	?	?	?	27µM*	?	.
Cc1ccc(NC(=O)NNC(=O)c2cc3ccccc3cc2O)cc1C	6%	5%	1%	-3%	8%	.
Cc1cc(C(=O)CN2C(=O)CCC2=O)c(C)n1Cc1ccccc1	4%	?	-6%	?	1%	-43%
COc1ccc(NC(=O)c2cccc(NC(=O)C3C4CC5OC(=O)C3C5C4)c2)c(OC)c1 (configuration not stated)	2%	3%	-1%	?	1%	-2%
CCC(=O)Nc1ccc2c(c1)ncn2C	-7%	0%	-2%	-2%	-4%	8%
O=C(c1cc(COc2cccc(C(F)(F)F)c2)on1)N1C[C@H]2CC[C@H]1C2	6%	?	2.8µM*	15µM*	2.2µM*	.
COc1ccccc1Nc1nnc(SCC(=O)NC2CC2)s1	1%	7%	-1%	-9%	2%	.
COc1ccc(CNC(=O)CCc2c(C)nc3c(c2C)c(=O)n(C)c(=O)n3C)cc1	.	.	.	-6%	.	4%
COc1ccc(NC(=O)NC(C)c2c(-n3cccc3)sc3c2CCN(C)C3)c(OC)c1 (configuration not stated)	.	.	.	-8%	.	.
CC1CN(c2ncnc3c2cnn3-c2ccc(Cl)cc2)CC(C)O1 (configuration not stated)	?	2.1µM*	1.1µM*	3µM*	1µM*	?
CCn1c(C)cc(/C=C2\NC(=O)N(Cc3ccccc3)C2=O)c1C	4%	0%	8%	-15%	3%	-5%
Cc1cc(N)n(-c2ccc3ccccc3c2)n1	?	?	25%	17µM*	?	?
SMILES	p53 reactivator	ELG1 genotox	NPC1 prom act	FLuc counter	Rab9 promoter act	SMN2 splice up
COc1ccc2cc3cc(C(=O)NCc4ccco4)oc3nc2c1	4%	13%	-1%	?	-4%	-17%
CCOc1ccc(C(=O)OCC(=O)N2CCOCC2)cc1OCC	1%	-1%	-3%	-1%	0%	.
Cc1cc(Cl)nc(-c2ccccc2)n1	-1%	1%	-3%	4%	-2%	.
O=c1[nH]cc(CS(=O)(=O)Cc2c[nH]c(=O)[nH]c2=O)c(=O)[nH]1	.	.	.	.	.	3%[9.22 µM]
Cc1cccc(C(=O)Oc2ccc(/C=N/NC(=O)c3ccccc3O)cc2)c1	?	16%	17%	13µM*	27%	5%[1.84 µM]
CN(C)/C=C(\C#N)C(=O)Nc1ccc(F)c(Cl)c1	16%	?	3.5µM*	?	3.2µM*	.
O=C(NC1CCCCCC1)C(=S)NC1CCCCC1	11%	?	2.5µM*	5.4µM*	-4%	-36%
CCOC(=O)C1(Cc2cccc(OC)c2)CCCN(C(=O)c2ccccc2C)C1 (configuration not stated)	?	11%	?	27µM*	?	.
Cc1ccc(-n2ncc3c(N4CCCCC4)ncnc32)cc1	.	.	.	0.076µM*	.	.
N#C/C(=C\c1ccccc1Cl)C(=O)Nc1ccccn1	1%	-1%	2%	19µM*	1%	.
COCCNC(=O)C1CCN(S(=O)(=O)c2ccc3c(c2)CCCN3C(C)=O)CC1	.	.	.	1%	.	.
CCN(CC)c1ccc(C(=O)N/N=C/c2ccc(OC)cc2OC)cc1	6%	-1%	-2%	?	11%	-10%
Cc1cc(C)n(/N=C/c2ccccc2O)c(=O)c1	1%	5%	-2%	?	-3%	0%
Cc1c(C(=O)NC2CCCCC2C)oc2ccccc12 (configuration not stated)	-25%	-17%	-1%	13µM*	5%	.
CCc1nc(OCc2ccco2)c2sc3nc4c(cc3c2n1)COC(C)(C)C4	2%	-2%	-1%	-20%	0%	.
Cn1c(Cl)c(/C=N/OC(=O)c2ccc(Cl)cc2)c2ccccc21	4%	-1%	10%	3.4µM*	-2%	-9%
O=C(CSc1nnnn1C1CCCCC1)Nc1cccc(NC(=O)c2ccco2)c1	-1%	-3%	-1%	17µM*	-9%	-1%
CSc1ccc(C(C(C(=O)c2cccs2)N2CCOCC2)N2CCOCC2)cc1 (configuration not stated)	4%	-1%	2%	27µM*	-1%	14%
CN(C)c1ccc(N=Nc2ccccc2C(=O)OCC(=O)N2CCCCCC2)cc1	31%	1%	18%	?	22%	25µM*
CC(=O)Nc1nc2ccccc2n1CCOc1ccccc1Cl	1%	-4%	-5%	-2%	-11%	-46%
NC1=NC(=Nc2ccccc2)c2ccccc21	27%	?	-5%	-19%	1%	?
O=C(Nc1ccccc1)OCc1cc(-c2ccccc2Cl)on1	?	20%	25%	13µM*	3%	?
Cc1cc(NC(=O)CSc2nc3ccccc3cc2C#N)no1	19%	18%	?	?	?	.
COCc1cc(C)nc2sc(C(=O)Nc3ccc(C(C)=O)cc3)c(N)c12	.	.	.	-14%	.	?
O=C(Nc1cccc([N+](=O)[O-])c1)Nc1cccc([N+](=O)[O-])c1	4%	-17%	-1%	-1%	-6%	-29%

Screening results from PubChem BioAssay.
